Data on 20 compounds can be found in PubChem BioAssay (Tox21).

The structures appear in SMILES notation. Inconclusive results are not listed. A call without a number means that no potency is given here. Activity calls are given as the source filed them. Calls follow the shape of the full dose curve.
Potency is read from the fitted curve at half-maximal effect.

Sequence of 5-hydroxytryptamine receptor 2A (Homo sapiens) (P28223 whole entry, looked up): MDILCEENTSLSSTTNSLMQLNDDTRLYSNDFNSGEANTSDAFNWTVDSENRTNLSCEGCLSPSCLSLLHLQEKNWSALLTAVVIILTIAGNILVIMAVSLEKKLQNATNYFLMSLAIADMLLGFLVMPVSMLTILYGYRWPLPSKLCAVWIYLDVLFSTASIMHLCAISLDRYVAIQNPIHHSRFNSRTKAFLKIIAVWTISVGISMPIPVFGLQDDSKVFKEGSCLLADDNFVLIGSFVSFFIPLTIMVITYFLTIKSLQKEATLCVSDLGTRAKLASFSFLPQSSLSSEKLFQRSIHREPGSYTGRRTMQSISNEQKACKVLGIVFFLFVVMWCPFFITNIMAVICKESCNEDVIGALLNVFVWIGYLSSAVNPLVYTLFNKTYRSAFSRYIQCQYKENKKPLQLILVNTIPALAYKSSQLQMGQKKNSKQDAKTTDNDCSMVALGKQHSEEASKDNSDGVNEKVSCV

This experiment concerns the target 5-hydroxytryptamine receptor 2A (Homo sapiens) (UniProt P28223). The experiment in a line: 5-hydroxytryptamine receptor 2A (HTR2A) small molecule agonists, cell-based qHTS assay (AID 1963587). Also: nearly all actives have a fitted effect of over 30% in size. Conditions: HTR2A-CHO cells, calcium flux fluorescence, agonist mode; series mostly up to 76.8 µM. An outline of the steps:
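HTR2A-CHO cells, plated 18 h at 37 C/5% CO2, dye-loaded 1 h at 37 C; compounds in DMSO added by pin tool (agonist mode). Intracellular calcium flux read as kinetic fluorescence on FDSS over 2 min at 1 s intervals.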
For orientation: qHTS replaces the single test concentration by a dilution series.
As for `O=P(c1ccccc1)(c1ccccc1)c1ccccc1`, the Potency entry was “inactive”.
For `Nc1cccc2c(N)cccc12` the value was “inactive”; for `CC1(C)CCC[C@]2(C)[C@H]3CCO[C@]3(C)CC[C@@H]12`, “inactive”.
For `O=C(NCC(O)CO)c1c(I)c(C(=O)NCC(O)CO)c(I)c(N(CCO)C(=O)CO)c1I` (stereo not given) the value was “inactive”; for `CC[C@@H]([C@H](C)O)n1ncn(-c2ccc(N3CCN(c4ccc(OC[C@@H]5CO[C@@](Cn6cncn6)(c6ccc(F)cc6F)C5)cc4)CC3)cc2)c1=O`, “inactive”.
On to `O=C1Cc2ccccc2C1`, for which the Potency entry was “inactive”.
For `C=C(C)C(=O)OCC(O)COc1ccc(C(C)(C)c2ccc(OCC(O)COC(=O)C(=C)C)cc2)cc1` (stereo not given) the value was “inactive”.
For `COc1cc(Cl)c(OC)cc1N` the value was “inactive”; for `CC1CCCC1`, “inactive”; for `CN1[C@@H]2CC(OC(=O)[C@H](CO)c3ccccc3)C[C@H]1[C@@H]1O[C@@H]12` (stereo not given in full), “inactive”.
For `CS(=O)(=O)c1ccc([C@@H](CC2CCCC2)C(=O)Nc2cnccn2)cc1Cl` the value was “inactive”.
`CN1CCC(N(Cc2cccs2)c2ccccc2)CC1`: the Potency result was “inactive”.
For the compound `COc1ccc2ccccc2c1`, the Potency result was “inactive”.
For `CCOC(=O)CC(=O)C(=O)OCC` the value was “inactive”; for `Cc1nc(-c2ccccn2)ncc1C(=O)Nn1cc(C)c2cc(F)ccc21`, “inactive”.
For `COCCOC` the value was “inactive”; for `COC(=O)[C@H]1[C@H]2C[C@@H]3c4[nH]c5cc(OC)ccc5c4CCN3C[C@H]2C[C@@H](OC(=O)/C=C/c2ccc(O)c(OC)c2)[C@@H]1OC`, 19 µM (active); for `CC(=O)N(C)C`, “inactive”.
For `CN1CCN(CCCN2c3ccccc3Sc3ccc(S(=O)(=O)N(C)C)cc32)CC1` the value was “inactive”; for `CCCCCCCC1CCC(=O)O1` (stereo not given), “inactive”.
